Data: ChEMBL document CHEMBL4513216, “Probing the Open Global Health Chemical Diversity Library for Multistage-Active Starting Points for Next-Generation Antimalarials” (ACS Infect Dis, 2020)
Screen size: about 68,000 compounds; about 2,700 (4%) showed an effect of 50% or more. Many of the other results were omitted from the sample, so strong results are more common in it than they were.

tested on: Plasmodium berghei; assay: Screen against P. berghei liver stage (PbLuc), transformed with Luciferase, at 2uM; type: functional, HepG2; settings: tested at 2 uM

SMILES	INHIBITION [%]
OCCOCc1n[nH]c2c1CN(Cc1ccco1)C2	8.99
Cc1cnn(C2CCCN(C(=O)c3ccc4c(c3)CCC4)C2)c1 (configuration not stated)	56.02
CSc1sc2c(O)cc(=O)[nH]c2c1C(N)=O	15.96
Cc1ccc(C(=O)NCC(O)CN2CCCC2=O)c(C)c1 (configuration not stated)	-40.9
Cc1[nH]n(C)c2nc(=O)cc(C(F)(F)C(F)(F)F)c1-2	-69.92
Cc1cc(CCC2CN(Cc3ccccc3C(=O)O)CCO2)ncn1 (configuration not stated)	0.3
c1cncc(-c2noc(C3CN(Cc4cccs4)C3)n2)c1	51.71
CC(=O)N1CCC2(CC1)CN(C(=O)c1cccc3[nH]ccc13)CCO2	37.41
CN(C)C(=O)c1cn[nH]c1C1CCCN1Cc1nccn1C (configuration not stated)	11.2
CCc1nnc(NC(=O)NCCN(C)C(=O)OC(C)(C)C)s1	-23.06
CCNC(=O)N(C)C(c1cccnc1)C(C)C (configuration not stated)	42.2
CC(C)NC(=O)N1CCC2(CC(C(=O)NCc3cccnc3)=NO2)C1 (configuration not stated)	-7.01
C[C@@H](NCc1cccc(Cl)c1)c1onc(-c2ccc(F)cc2)c1C(=O)O	37.54
COc1ccc(Cl)cc1-n1cnc(CCNC(C)=O)c1	26.74
CC(=O)Nc1nc(C(=O)N2CCCCC2Cn2cc(C)cn2)cs1 (configuration not stated)	-7.73
CCS(=O)(=O)N1CCC2(CC1)CN(C(=O)N(C)C)Cc1ccccc12	6.79
NC(=O)N1CCCN(CCCSCc2ccccc2)CC1	-16.28
O=C1OCCN1CCNC(=O)C1(N2CCCCC2)Cc2ccccc2C1	51.96
Cn1cnc2c1CCN(Cc1ccc(C(=O)N3CCCC3)cc1)C2	51.21
CC(CCNC(=O)NCCNc1cnccn1)c1ccccc1 (configuration not stated)	-24.05
Cc1ncsc1CN1C[C@@H]2COC[C@]2(C(=O)NCc2ccccn2)C1	-0.27
O=C(CC1CNCCO1)N1CCC(c2cc(N3CCCC3)ncn2)CC1 (configuration not stated)	48.93

SMILES	INHIBITION [%]
CN(Cc1ccco1)C[C@H]1OC[C@@H]2CCN(Cc3cccs3)C[C@@H]21	-2.83
COCCS(=O)(=O)NCC(C)c1cccc(C)c1 (configuration not stated)	72.49
CC(C)NC(=O)C1CCc2nnc(C(C)(C)C)n21 (configuration not stated)	12.84
O=C(NCC1CCOC1)N1CCN(Cc2ccc3c(c2)CCO3)CC1 (configuration not stated)	10.62
Cc1occc1C(=O)N1CCC2(CCN(Cc3ccccn3)C2=O)C1 (configuration not stated)	49.25
COc1cccc(-c2cccc(CN3C[C@H]4CC[C@@H](C3)N(C)C4=O)c2)c1	56.49
CS(=O)(=O)Cc1nc(CNc2c(F)cc(F)cc2F)cs1	1.42
COC1CCN(C(=O)CC2CCCC2)CC(=O)N(C)c2ccccc21 (configuration not stated)	8.41
Cc1nc2c(c(N(C)C)n1)CCN(C(=O)c1sccc1S(N)(=O)=O)C2	-22.79
Cc1cc(O)cc(=O)n1CCCC(=O)Nc1n[nH]c2cc(Br)ccc12	-14.65
CCN(Cc1cccc(Cl)c1)Cc1ncc(C(C)(C)C)o1	81.59
O=S1(=O)NC(C2CCN(Cc3ccccn3)CC2)Nc2ccccc21 (configuration not stated)	30.31
COc1c(C2CCCN2C(=O)c2sc(C)nc2C)c(C)nn1C (configuration not stated)	-37.68
O=C(NC1CC1)[C@@H]1CCO[C@@H]2CCN(Cc3ccco3)C[C@H]21	46.73
CN1C[C@@H](NC(=O)c2ccccc2)C[C@H]1c1nc(-c2cnccn2)no1	23.26
O=C(CCNC(=O)C1CCCC1)NCc1cccnc1-n1cncn1	-18.67
Cc1nc2ccccc2nc1NCc1cccc(OCC2CCCO2)c1 (configuration not stated)	17.25
Cc1ccnn1CCC(=O)N1CCC(c2cnccn2)CC1	55.74
O=C(Cn1ccc2cc(Br)ccc21)NCc1ccc(C(=O)O)cc1	18.15
CSC1(CNC(=O)N(C)Cc2ccc(C)s2)CCOCC1	-18.99
CN1CCN(Cc2cccc(NCc3ncc[nH]3)c2)CC1	8.37
Cc1cc2c(o1)CC(C)(C)CC2NC(=O)CNC(=O)C1CC1 (configuration not stated)	-22.24

SMILES	INHIBITION [%]
Cc1cccc(C2(CNC(=O)CO)CCCC2)c1	35.23
O=C(O)C(c1ccc2c(c1)OCO2)N1CCCCCC1 (configuration not stated)	59.48
CCn1cnnc1CNC(=O)N1CCC(CN2CCCCCC2)CC1	27.47
Cc1nccn1C1CCCN(C(=O)c2ccc3c(c2)COC3)C1 (configuration not stated)	23.92
Cc1nc(C(=O)N2CCC(c3cc(CCO)n(C)n3)C2)co1 (configuration not stated)	-13.45
CN1CCN(S(=O)(=O)c2cncc(F)c2)c2ccccc2C1	52.73
c1cnc(-c2nn3c(CN4CCOCC4)nnc3s2)cn1	26.03
Cc1ccc(N(C)CC(O)COCc2ccccc2F)c(C)c1 (configuration not stated)	25.92
CCC[C@@H]1CN(Cc2cnc(-c3cccs3)nc2)C[C@H]1C(=O)O	-9.03
Cc1ccc(C)c(CC(=O)NC2CCC(N3C(=O)CCC3=O)CC2)c1 (configuration not stated)	-37.65
COC(=O)c1ccc2ccn(CC3CCCCO3)c(=O)c2c1 (configuration not stated)	-32.35
CCCS(=O)(=O)NC(=O)c1cc(C)n(-c2ccccc2)n1	-1.29
C=C(C)CN1CCC(NC(=O)c2scnc2C)CC1	-7.13
Cc1ccc(-c2nnc(CNCCn3cccn3)o2)cc1	-9.22
CC(C)NC(=O)C1CN(C(=O)N(C)C)CC12CCOCC2 (configuration not stated)	58.87
CNC(=O)[C@H]1C[C@@H]2CN(S(=O)(=O)c3ccccc3)C[C@@H]2N1C(C)=O	5.52
COc1cc(Oc2ncccc2C(F)(F)F)ccc1CN1CCCC1	66.12
Cc1cccc(CN2C[C@@H]3COC[C@]3(CNC(=O)c3ccsc3)C2)n1	-26.88
COc1ccc(Cl)cc1NCC(=O)NCCNc1ncccn1	-5.6
O=C(NCC(=O)N1CCCC1)c1nc(Cc2c(Cl)cccc2Cl)no1	57.4
COc1ccccc1-c1cc(NC(=O)CCS(=O)(=O)C2CCCC2)[nH]n1	-43.66
Cc1cc(C)n(CC(C)NC(=O)C2(c3ccccc3F)CC2)n1 (configuration not stated)	-45.89

SMILES	INHIBITION [%]
COc1ccc(-c2nc3c([nH]2)CCCNC3=O)cc1OC	75.76
COC(=O)c1cccc(S(=O)(=O)NC(=O)CC2CCCC2)c1	-30.66
O=C(CCCOCc1ccccc1)N1CCCC1c1ccccn1 (configuration not stated)	28.51
COCCn1cc2c(n1)C(CNC(=O)c1cc(C)[nH]c1C)OCC2 (configuration not stated)	60.14
Cc1cc(F)ccc1C(=O)N1C[C@@H]2COC[C@]2(CN(C)C)C1	25.58
COc1nn(C)c2c1CCCN(S(=O)(=O)c1cccc(F)c1)C2	52.47
CCOCCC(=O)Nc1cccc(Cl)c1COC	1.06
Cc1c(Cl)cccc1S(=O)(=O)N1CCC2(CC1)OCCS2	-21.09
CCN(CC)CCCC(C)NC(=O)c1ccccc1-n1cccn1 (configuration not stated)	19.33
CCc1cc(NCCCC2CCOC2)n2nccc2n1 (configuration not stated)	-3.6
CN(CCc1cn[nH]c1)C(=O)C1CC(=O)N(Cc2ccccn2)C1 (configuration not stated)	48.93
CC(=O)NC1CCN(c2ncnc3c2c(C)nn3C)C1 (configuration not stated)	32.56
O=C(NCCO)c1coc(Cn2cnc3ccccc32)n1	5.82
Cc1ccc(S(=O)(=O)NC(=O)CCC(F)(F)F)cc1N(C)C	3.39
CCCS(=O)(=O)NC(=O)c1ccc(-n2nc(C)cc2C)cc1	59.04
COc1ccccc1CCN1CCCC(CN(C)Cc2cc(C)n[nH]2)C1 (configuration not stated)	-24.74
COCCN1CCC(C(=O)N(C)CCOc2ccc(C)cc2Cl)C1 (configuration not stated)	-23.16
O=C(CCCc1nnc(-c2ccccc2)o1)N1CCN(C2CC2)CC1	21.64
c1ccc(Cn2cc(CNCC3CCCN3c3cccnn3)cn2)cc1 (configuration not stated)	62.46
CN(C)C(=O)c1nc(CN2C(=O)OC[C@@H]2c2ccccc2)no1	18.19
Cc1nc2c(c(NC(C)C)n1)CCN(C(=O)CCO)CC2	-13.61
COCc1ncc(-c2nccn2CCN(C)C)cn1	-24.39

SMILES	INHIBITION [%]
Cc1ncc(CN(C)C(=O)Nc2cccc(N3CCOC3=O)c2)s1	-127.85
CNC(=O)C1CCN(C(=O)CCn2cccn2)CC1	-84.03
CNC(=O)C(C)(C)NC(=O)c1cc(COc2cccc(C(C)=O)c2)[nH]n1	-8.74
CCC(C)(C)n1nnnc1C(c1cccs1)N1CCc2ccccc2C1 (configuration not stated)	36.24
CN(Cc1ccc(O)cc1)C(=O)NC1CCCN(c2ncccn2)C1 (configuration not stated)	36.95
CCCc1noc(CCC(=O)N2CCN(C)CC2c2ccccc2)n1 (configuration not stated)	35.56
CS(=O)(=O)NC[C@@H]1OC[C@H]2CN(C(=O)c3ccccc3)CC[C@H]21	39.18
O=C1CN(C(=O)C2CCCCC2)CC(O)CN1Cc1ccc(Cl)cc1 (configuration not stated)	43.15
CC(=O)N1CCC2(CC1)CN(CC(C)C)CC21CCNC1=O (configuration not stated)	63.35
COc1ccccc1-c1cc(C(=O)Nc2nc[nH]n2)[nH]n1	19.53
O=C(c1ccc2[nH]ccc2c1)N1CC[C@@H]2CN(CC3CC3)CCO[C@@H]2C1	12.83
COCc1nnc(C(=O)N2CC(N3CCCCC3)C2)o1	-13.03
CC(C)c1cc(NC(CO)CO)n2nccc2n1	20.14
Cn1cnnc1S(=O)(=O)C1CCN(S(=O)(=O)c2ccc(F)c(Cl)c2)CC1	60.09
C=C(C)CN(CC)Cc1nc(C)no1	-12.44
Cc1ncsc1C(=O)NC1CCN(Cc2cccc3c2OCCO3)CC1	21.83
CCOCc1cnc2n1CCN(C(=O)C1=CCCC1)C2C (configuration not stated)	21.92
CC(C(=O)N1CCN(c2ccc(F)cc2)CC1)n1ccnc1 (configuration not stated)	-20.89
COc1ccccc1Oc1ncccc1CNC(=O)[C@@H](N)CCO	10.91
